According to PubChem BioAssay (NCATS):
Records with an inconclusive call do not appear. A call without a number means that no potency is given here. The source made the active and inactive calls. Calls follow the shape of the dose curve; as a rule, active = well fitted inhibition curve with a large enough effect; inconclusive = small, poorly fitted or top-dose-only effect; inactive = flat fitted curve, though single readings scatter.

Each compound was assayed against Phospholipid hydroperoxide glutathione peroxidase GPX4 (Homo sapiens) (UniProt P36969) (assay: Primary qHTS Assay for Inhibitors of Recombinant Selenoprotein Glutathione Peroxidase 4 (GPX4) (AID 1845192; also: nearly all actives have a fitted effect of over 65% in size)). Settings: recombinant GPX4, GR-coupled NADPH fluorescence, 15 min; series mostly up to 50 µM.
In short: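 GR-coupled readout: 100 nM GR, 1 mM GSH, 0.5 mM NADPH; NADPH fluorescence (ex 340/em 450 nm) read at t=0 and after 15 min RT. GPX4 200 nM, preincubated 30 min with compound; substrate 0.5 mM CHP.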

Phospholipid hydroperoxide glutathione peroxidase GPX4 (Homo sapiens), sequence (P36969 whole entry, looked up): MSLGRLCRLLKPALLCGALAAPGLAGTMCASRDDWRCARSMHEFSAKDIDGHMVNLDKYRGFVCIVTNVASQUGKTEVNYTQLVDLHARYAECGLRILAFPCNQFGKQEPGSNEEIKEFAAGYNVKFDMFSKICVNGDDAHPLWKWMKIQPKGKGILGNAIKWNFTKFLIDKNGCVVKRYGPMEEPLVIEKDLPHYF

Structure (SMILES) | Potency | activity change, negative = inhibition
O=S(=O)(NCc1ccccn1)c1ccc(Br)c2ccccc12 | inactive | –
C/C=C(\C)C(=O)O[C@H]1C=C(CO)C(=O)[C@H](OC(C)=O)[C@H]1C(C)C | inactive | –
O=C(NCc1ccccc1)c1ccc2c(=O)n(-c3cccc(C(F)(F)F)c3)c(=S)[nH]c2c1 | inactive | –
C[C@H](Nc1cc2c(-c3ccc4c(c3)OCO4)noc2cn1)c1ccccc1 | inactive | –
CC1=CC2/C=C(\C)CCC3OC(C)(C)OC3CCC(=O)C23C(=O)NC(CC(C)C)C3C1C (centres undefined) | inactive | –
COc1ccc(Sc2ccc(NC(=O)c3ccccc3Cl)cc2C#N)cc1 | inactive | –
COc1ccc([C@H]2OC[C@H]3O[C@@H](O[C@H]4[C@@H]2NC[C@@H]4O)[C@H](O)[C@H]3O)cc1 | inactive | –
CC(=O)O[C@H]1C[C@@](O)(C(C)C)[C@@H]2[C@@H](OC(=O)c3ccc(O)cc3)CC(C)=CC[C@@]12C | inactive | –
CCCCNc1ncc2c(-c3ccc(S(=O)(=O)N4CCOCC4)cc3)nn(C3CCC(O)CC3)c2n1 (centres undefined) | inactive | –
CN1CCN(C(=O)CN[C@@H]2C[C@H]2c2ccc(OCc3ccccc3)cc2)CC1 | inactive | –
O=C(N[C@H]1CCC[C@H](CO)C1)C1CCN(c2nc3cc(Cl)c(-c4ccc(Cl)cc4)cc3o2)CC1 | inactive | –
Cn1ncc(Cl)c1-c1cc(C(=O)N[C@H](CN)Cc2cccc(F)c2)sc1Cl | inactive | –
C=C(C)C(=O)O[C@H]1[C@H]2C(=C)C(=O)O[C@@H]2/C=C(\CO)CC/C=C(/C=O)[C@@H]1O | inactive | –
Cc1noc(C)c1-c1cc(O)cc(C(O)c2ccccc2)c1 (centres undefined) | inactive | –
C=C1C(=O)OC2/C=C(/C)C3=CC(=O)C(C)(CC(OC(=O)/C(C)=C/COC(C)=O)C12)O3 (centres undefined) | inactive | –
C[C@@H](O[C@H]1OCCN(Cc2nn(P(=O)(O)O)c(=O)[nH]2)[C@H]1c1ccc(F)cc1)c1cc(C(F)(F)F)cc(C(F)(F)F)c1 | inactive | –
Cn1ncc(Cl)c1-c1cc(C(=O)NC(CN)Cc2ccc(F)c(F)c2)oc1Cl (centres undefined) | inactive | –

Structure (SMILES) | Potency | activity change, negative = inhibition
O=c1[nH]c2cccc(N3CCN(Cc4ccc(-c5ccccc5)cc4)CC3)c2o1 | inactive | –
CS(=O)(=O)Nc1ccc2oc3c(OC(F)F)ccc(C(=O)Nc4c(Cl)cncc4Cl)c3c2c1 | inactive | –
O=C(NCCCN1CCC2(CC1)OCc1ccccc12)[C@H]1CCCN1Cc1ccccc1 | inactive | –
O=C(c1ccc(Cl)cc1)N1CCN(c2ccnc3cc(Cl)ccc23)CC1 | inactive | –
COc1cc(O)cc(OC2OC(CO)C(O)C(O)C2O)c1 (centres undefined) | inactive | –
O=C(NCc1ccc(OC(F)(F)F)cc1)C1c2c(F)cccc2C(=O)N1CCc1ccccn1 (centres undefined) | inactive | –
C=CC(=O)N1CC(N2CCN(C(=O)CNc3cc(C4CC4)c(Cl)cc3O)CC2)C1 | inactive | –
CC(C)CCNC(=O)[C@H](CC(C)C)NC(=O)[C@H]1O[C@@H]1C(=O)O | inactive | –
CC(C)c1c(O)ccc2c1CC[C@H]1C(C)(C)CCC[C@]21C | inactive | –
CC(=O)O[C@@H]1[C@H](O[C@@H]2O[C@@H](CO)[C@H](O)[C@H]2O)[C@@H](O[C@@H]2O[C@@H](C)[C@H](O[C@@H]3OC[C@@H](O)[C@H](O)[C@H]3O)[C@@H](O)[C@H]2O)[C@H](OC(=O)[C@]23CCC(C)(C)C[C@H]2C2=CCC4[C@@]5(C)CC[C@H](O[C@@H]6O[C@H](C(=O)O)[C@@H](O)[C@H](O)[C@H]6O[C@@H]6O[C@H](CO)[C@H](O)[C@H](O)[C@H]6O)[C@@](C)(C=O)C5CC[C@@]4(C)[C@]2(C)C[C@H]3O)O[C@@H]1C (some centres undefined) | – | -0.242% [at 9.73 µM] (inactive)
CCN1CCC[C@@H]1CNC(=O)c1ccc2c(c1)NC(=O)c1cccc(C)c1S2 | inactive | –
C=CCCN1CCC2(CC1)CN(C(=O)c1c(F)cccc1F)c1ccc(Cl)cc12 | inactive | –
O=C(Nc1cnc(Cl)nc1)c1ccc(F)c(F)c1 | inactive | –
COc1cc(NC(=O)c2cccc(-n3cc(NC(=O)Nc4cccc(C)c4)cn3)c2)cc(OC)c1OC | inactive | –
CC(=O)Nc1cccc(Nc2ncnc(N3CCC(OCc4ccc(OC(F)(F)F)cc4)CC3)n2)c1C | inactive | –
C=C(C)C(=O)O[C@H]1[C@H]2C(=C)C(=O)O[C@@H]2C[C@@H](C)[C@@H]2O[C@@H]2C(=O)[C@](C)(O)[C@@H]1OC(=O)C(=C)C | inactive | –
CCN1CCN(Cc2ccc(NC(=O)c3ccc(C)c(Oc4ccnc5[nH]ccc45)c3)cc2C(F)(F)F)CC1 | inactive | –
